One test relates to HB3. In words: qHTS profiling for inhibitors of Plasmodium falciparum proliferation (AID 504749). The note with it: P. falciparum in erythrocytes, SYBR Green DNA, 72 h; series mostly up to 28.7 µM. The gist of the method: (§1)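 Infected RBCs, 0.3% parasitemia/2.5% Hct final; cpd 72 h, 37 C, 5% CO2; lysis buffer with saponin/triton/SYBR Green I, o/n RT dark; FI 485/535; norm. to artemisinin (0.29 uM) and DMSO.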
For orientation: Quantitative high-throughput screening tests each substance at several concentrations.

The subject of another test is ICS. Described as above. The note with it: P. falciparum in erythrocytes, SYBR Green DNA, 72 h; series mostly up to 28.7 µM. The gist of the method: as §1
Another test relates to JCK. Described as above. The note with it: P. falciparum in erythrocytes, SYBR Green DNA, 72 h; series mostly up to 28.7 µM. The gist of the method:
as §1

The test system of another test is P93_24. Described as above. The conditions noted are these: P. falciparum in erythrocytes, SYBR Green DNA, 72 h; series mostly up to 28.7 µM. The gist of the method:
as §1

For another test, the system named is P94_40. The test is described as above. The note with it: P. falciparum in erythrocytes, SYBR Green DNA, 72 h; series mostly up to 28.7 µM. Put shortly:
as §1

The subject of another test is PAD. The description is as above. The conditions noted are these: P. falciparum in erythrocytes, SYBR Green DNA, 72 h; series mostly up to 28.7 µM. The gist of the method: as §1
The test system of the next test is PC15. Described as above. The note with it: P. falciparum in erythrocytes, SYBR Green DNA, 72 h; series mostly up to 28.7 µM. The gist of the method:
as §1

Another test concerns PC26. The description is as above. The note with it: P. falciparum in erythrocytes, SYBR Green DNA, 72 h; series mostly up to 28.7 µM. Put shortly:
as §1

In another test the test system is PC49. The test is described as above. The note with it: P. falciparum in erythrocytes, SYBR Green DNA, 72 h; series mostly up to 28.7 µM. The gist of the method: as §1
The test system of a further test is SC27B. Described as above. The note with it: P. falciparum in erythrocytes, SYBR Green DNA, 72 h; series mostly up to 28.7 µM. The gist of the method:
as §1

The test system of a further test is TAB109. The test is described as above. The conditions noted are these: P. falciparum in erythrocytes, SYBR Green DNA, 72 h; series mostly up to 28.7 µM. The gist of the method: as §1
In the next test the test system is TAB113. The description is as above. The conditions noted are these: P. falciparum in erythrocytes, SYBR Green DNA, 72 h; series mostly up to 28.7 µM. Put shortly: as §1
For another test, the system named is TAB165. The test is described as above. The note with it: P. falciparum in erythrocytes, SYBR Green DNA, 72 h; series mostly up to 28.7 µM. Put shortly: as §1
For the next test, the system named is W2. Described as above. The note with it: P. falciparum in erythrocytes, SYBR Green DNA, 72 h; series mostly up to 28.7 µM. Put shortly:
as §1

Another test relates to HEK293. In words: Cytotoxic Profiling of Annotated Libraries Using Quantitative High-Throughput Screening (AID 1296008). On max response: on the % scale 0 is the no-effect control and ±100 the full control effect. The conditions noted are these: Five cell lines viability, CellTiter-Glo ATP luminescence, 48-72 h; max response: hits give low values. The gist of the method:
(§2)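 Cytotoxicity was measured as CellTiter-Glo ATP luminescence, read after 10 min at room temperature. Compound treatment of the cells lasted 48 or 72 hr at 37 degrees Celsius in a qHTS format.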
In general terms: ATP-based viability assays read luminescence as a measure of living cells.

Another test concerns KB-3-1. Described as above. The note with it: Five cell lines viability, CellTiter-Glo ATP luminescence, 48-72 h; max response: hits give low values. Put shortly: as §2
Another test deals with N140. Briefly: qHTS profiling for inhibitors of Plasmodium falciparum proliferation (AID 504749). The conditions noted are these: P. falciparum in erythrocytes, SYBR Green DNA, 72 h; series mostly up to 28.7 µM. Put shortly: as §1
A further test has as its system HaCat. In words: Cytotoxic Profiling of Annotated Libraries Using Quantitative High-Throughput Screening (AID 1296008). On max response: on the % scale 0 is the no-effect control and ±100 the full control effect. The conditions noted are these: Five cell lines viability, CellTiter-Glo ATP luminescence, 48-72 h; max response: hits give low values. The gist of the method: as §2
A further test has as its system NIH3T3. The description is as above. The note with it: Five cell lines viability, CellTiter-Glo ATP luminescence, 48-72 h; max response: hits give low values. The gist of the method: as §2

Inconclusive results are not listed. Unmarked numbers belong to inactive results. The source made the active and inactive calls. The call rests on the fitted dose curve; in most records, active means well fitted inhibition curve with a large enough effect; inconclusive means small, poorly fitted or top-dose-only effect; inactive means flat fitted curve, though single readings scatter.
Further: nearly all actives have a fitted effect of over 60% in size.
Potency means the concentration at half of the fitted maximal effect.

In the case of `CCCCCCCCNC(C)C(O)c1ccc(SC(C)C)cc1` (centres undefined), the Potency is 891 nM (active) with HB3; 89.1 nM (active) in the test with ICS; 3160 nM (active) with JCK; 891 nM (active) in the test with P93_24; 447 nM (active) in the test on P94_40; 398 nM (active) in the test on PAD. The Potency was 355 nM (active) in the test with PC15; 849 nM (active) in the test on PC26; 794 nM (active) in the test on PC49; 1120 nM (active) in the test with SC27B; 1000 nM (active) in the test on TAB109; 355 nM (active) in the test with TAB113. The Potency in the test with TAB165 was 794 nM (active); with W2, 169 nM (active); in the test on HEK293 it was 13300 nM (active). The max response in the test with KB-3-1 is 7.32%.

In the case of `C#C[C@]1(O)CC[C@H]2[C@@H]3CCC4=Cc5oncc5C[C@]4(C)[C@H]3CC[C@@]21C`, the Potency entry in the test with HB3, with ICS, in the test with JCK, in the test with N140, in the test on P93_24 and in the test on P94_40 was “inactive” throughout. The Potency result in the test with PAD, with PC15, in the test on PC26, in the test with PC49, with SC27B and with TAB109 was “inactive” throughout. Further, the Potency entry in the test with TAB113, in the test on TAB165 and with W2 was “inactive” throughout. Also, the Potency with HEK293 is 21100 nM (active). In addition, the max response in the test on KB-3-1 was -24%.

As for `O[C@@H](c1cc(C(F)(F)F)nc2c(C(F)(F)F)cccc12)[C@H]1CCCCN1`, the Potency is 56.2 nM (active) in the test on HB3; 8.9 nM (active) with ICS; 17800 nM (active) with JCK; 10 nM (active) in the test on N140; 31.6 nM (active) in the test on P93_24; 12.6 nM (active) in the test on P94_40. Further, the Potency in the test with PAD was 11.2 nM (active); in the test with PC26, 47.8 nM (active); in the test with SC27B, 25.1 nM (active); with TAB109, 15.8 nM (active); with TAB113 it was 10 nM (active); in the test on TAB165, 31.6 nM (active). Besides, the Potency was 9440 nM (active) in the test on HEK293 and 25900 nM (active) in the test on KB-3-1.

On to `CCO[C@@H]1O[C@H](C(COCc2ccccc2)OCc2ccccc2)[C@H](OCc2ccccc2)[C@H]1O` (some centres undefined), for which the Potency in the test on HEK293 is 16800 nM (active). In addition, in the test on KB-3-1, the max response was -15.4%.

Take `CNCCCCOc1ccccc1Cc1ccccc1`: the Potency result in the test on HB3 is “inactive”. In addition, the Potency is 11200 nM (active) in the test on ICS; 5010 nM (active) with PC49; 4470 nM (active) with TAB109; 1350 nM (active) in the test on W2; 15000 nM (active) with HEK293. Further, the results for the max response in the test on HaCat and with KB-3-1 were -10% and 9.62%, respectively.

In the case of `O=C1OC2(c3ccccc31)c1cc(Br)c(O)c(Br)c1Oc1c2cc(Br)c(O)c1Br`, the molecule was classed as inactive with HEK293 and in the test with HaCat. The max response in the test with NIH3T3 is -4.74%.

Turning to `CCC(C(=O)OCCOCCN(CC)CC)c1ccccc1` (centres undefined), the Potency entry in the test on HB3, with ICS, in the test on JCK, in the test with N140, with P93_24 and with PAD was “inactive” throughout. Moreover, the Potency entry in the test with PC15, in the test on PC26, with PC49, in the test on SC27B, in the test on TAB113 and in the test with TAB165 was “inactive” each time. The Potency in the test with W2 was 12000 nM (active). For the same molecule, the max response with HEK293 was -19.3%; in the test on KB-3-1 it was 16.3%. The outcome with HaCat and in the test with NIH3T3 was inactive.

Turning to `CCN(CC)CCNC(=O)COc1ccc(OC)cc1`, the Potency result in the test on HB3, with ICS, with JCK, in the test on N140, with P93_24 and in the test on P94_40 was “inactive” each time. For the same molecule, the Potency entry in the test on PAD, in the test on PC15, in the test on PC26, in the test on PC49, in the test with SC27B and with TAB109 was “inactive” throughout. The Potency result in the test on TAB113 and with TAB165 was “inactive” each time. The max response with HEK293 was 4.77%; with NIH3T3, -6.7%.

Turning to `NC(=O)C1(N2CCCCC2)CCN(CCCC(=O)c2ccc(F)cc2)CC1`, the Potency result in the test on HB3, with ICS, in the test on JCK, in the test on N140, in the test with P94_40 and in the test with PAD was “inactive” throughout. The Potency result in the test on PC15, in the test on PC26, in the test on PC49, in the test on SC27B and in the test on TAB165 was “inactive” in each case. Also, the max response was -19.7% in the test on HEK293, 5.68% with KB-3-1 and -2.39% with NIH3T3. Also, in the test on HaCat, the outcome was inactive.

In the case of `Nc1nc(N)c(-c2ccccc2)s1`, the Potency entry in the test on HB3, with ICS, with JCK, in the test with N140, in the test on P93_24 and in the test on P94_40 was “inactive” throughout. In addition, the Potency result in the test on PAD, in the test on PC15, with PC26, in the test on PC49, with SC27B and in the test on TAB109 was “inactive” each time. Moreover, the Potency entry in the test with TAB113, in the test with TAB165 and in the test with W2 was “inactive” throughout. The max response with HEK293 was -1.75%; in the test on HaCat it was -10.8%; in the test with KB-3-1 it was -0.967%; in the test with NIH3T3, 2.51%.

With `O=C(O)C1(C(=O)O)CCC1.[NH2-].[NH2-].[Pt+2]`, the Potency in the test with HB3 was 10000 nM (active). Further, the Potency result in the test with JCK, in the test with N140, in the test with P93_24, in the test on P94_40, in the test on PAD and in the test with PC15 was “inactive” in each case. The Potency entry in the test on PC26, in the test with PC49, with SC27B, in the test on TAB109, in the test on TAB113 and in the test with TAB165 was “inactive” in each case. For the same molecule, the figures for the max response in the test on HEK293, in the test on HaCat and in the test on NIH3T3 were 1.14%, 1.48% and -2.25%, respectively.

Consider `CCCCCCCCCCCCOCCOCCOCCOCCOCCOCCOCCOCCOCCO`, for which the Potency result in the test with JCK, with PC26 and with PC49 was “inactive” throughout. For the same molecule, the Potency in the test on HEK293 was 7500 nM (active). Moreover, the max response in the test on HaCat is 0.283%; in the test on NIH3T3, -5.79%.

In the case of `Oc1ccc(Cl)cc1Cc1cc(Cl)ccc1O`, the Potency result in the test with HB3, in the test with P93_24 and in the test on PC49 was “inactive” in each case. In addition, the Potency in the test on N140 was 11200 nM (active); in the test with TAB165, 11200 nM (active); in the test on HEK293, 21100 nM (active).

In the case of `CCc1ccc(C(=O)C(C)CN2CCCCC2)cc1` (centres undefined), the Potency entry in the test on HB3, in the test with ICS, with JCK, with N140, in the test with P94_40 and in the test on PAD was “inactive” in each case. In addition, the Potency entry in the test on PC15, in the test on PC26, in the test on PC49, in the test with SC27B, in the test with TAB109 and in the test on TAB113 was “inactive” throughout. The Potency result with TAB165 was “inactive”. The max response with HEK293 is -19.7%; in the test with KB-3-1, -1.02%; in the test on NIH3T3 it was -2.26%. Further, in the test with HaCat, the outcome was inactive.

For the molecule `O=C(Nc1ncc([N+](=O)[O-])s1)c1cccs1`, the Potency entry in the test on HB3, with ICS, with JCK, in the test on N140, in the test with P93_24 and with P94_40 was “inactive” in each case. Further, the Potency result with PAD, in the test on PC15, in the test on PC26, in the test on PC49, in the test with SC27B and in the test with TAB109 was “inactive” in each case. The Potency entry with TAB113, with TAB165 and with W2 was “inactive” in each case. For the same molecule, in the test on HEK293, the Potency is 15000 nM (active). In addition, in the test on HaCat, the max response is -23.3%.

Values taken from PubChem BioAssay (NCATS).
